# Screening data (PubChem BioAssay)
# LASV entry inh: Lassa virus entry inhibition. Lassa virus pseudotype entry inhibition, cell reporter. Potency, µM (series often up to 37.9 µM), for inactives: at the highest dose activity change, negative = inhibition, hits mostly inhibitors. 300,000 compounds, 1.2% hits. AID 540256; calls by dose curve; tested in HEK293 cells; note: potency is the fitted concentration of half-maximal effect; nearly all actives have a fitted effect of over 50% in size
# HCMV antiviral: inhibitors of human cytomegalovirus | activity change, negative = inhibition, % at 57.5 µM | HFF cells, HCMV-luciferase reporter, 72 h; hits give low values | 410,000 compounds, 4.5% hits; in the data active = activity change below about -60%; inconclusive = no clear call, values can overlap the other calls; inactive = above about -39%
#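 Screen run at 2 compound doses on HFFs infected with reporter HCMV, MOI 1 PFU/cell. Luciferase activity from cell lysates at 72 h post infection gave inhibition relative to buffer-only and Salinomycin wells.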
# Marburg entry inh: Marburg virus entry inhibition; Marburg virus pseudotyped entry inhibition, cell reporter; Potency, µM (highest dose often 37.8 µM), without a hit: at the top dose activity change, negative = inhibition, most hits filed as inhibitors; 300,000 compounds, 1.8% hits; AID 540276; calls by dose curve; tested in HEK293 cells; note: potency is the fitted concentration of half-maximal effect
# FMDV inh: foot and mouth disease virus antiviral activity; FMDV antiviral cell-based qHTS; Potency, µM (titrated, usually from 57.9 µM), without a hit: at the highest dose activity change, negative = inhibition, usual class: inhibitors; 410,000 compounds, 1.2% hits; AID 1159524; calls by dose curve; tested in HEK293T cells; note: read-out not given here; potency is the fitted concentration of half-maximal effect; nearly all actives have a fitted effect of over 45% in size
# * = called active by the depositor; u = inconclusive; x = not tested or not shown; ! = a repeat was not active; [ ] = another dose, or the depositor's remark. Only some compounds are listed: those with a hit (about 6.2% of all), similar ones and a draw of the others. % is set by controls: 0 for no effect and ±100 for the full control effect.
SMILES,LASV entry inh,HCMV antiviral,Marburg entry inh,FMDV inh
Cc1ccccc1N1C(=O)NC(=O)/C(=C/c2ccc(N3CCOCC3)o2)C1=O,0%,26,u,-6%
CCC(C)(C)NC(=O)c1ccccc1Oc1ccccc1,5%[46.1 µM],-76*,u,-8%
Cc1ccc(C(=O)Nc2ccc(C)c(S(=O)(=O)Nc3ccccc3Cl)c2)s1,5.2µM*,u,-29%,-30%
CCOC(=O)[C@@H](C#N)[C@@H](Cc1ccccc1)c1ccco1,x,x,1%,x
O=S(=O)(O)c1ccc(N=Nc2ccccc2)cc1,19%[46.1 µM],-3,14%[46.1 µM],-17%
COc1ccc(C2C(O)C(c3c[nH]c4ccccc34)=NN2C(=O)CCl)cc1 (stereo not given),u,-104*,3.2µM*,18µM*
Cc1ccc(C(=O)CSc2nnnn2C(C)C)c(C)c1,7.1µM*,u,5.6µM*,14µM*
COC(=O)C(c1cccc(OC)c1)(c1cn(C)c2ccccc12)C(Nc1ccccc1)c1ccccc1 (stereo not given),x,-6,x,x
CCC1CN(CCNC(=O)c2ccccc2-n2cccn2)Cc2cc(OC)ccc2O1 (stereo not given),x,x,x,-13%
O=C(C1CCN(c2nnc(N3CCCC3=O)s2)CC1)N1CCN(c2cccc(C(F)(F)F)c2)CC1,x,-79*,x,-16%
CC(C)NC(=O)c1cc(C2CCCCN2C(=O)OCCF)on1 (stereo not given),x,-10,x,-9%
COC[C@H]1OC(=O)c2coc3c2[C@@]1(C)C1=C(C3=O)C2CCC(=O)[C@@]2(C)C[C@H]1OC(C)=O (stereo not given in full),u,x,0.045µM*!,u
c1ccc(-c2cc(-c3nc4ccccc4[nH]3)c3ccccc3n2)cc1,u,-94*,u,u
CCC1=C(O)CC(O)=C(C2NNC(CCC(=O)O)C2C2NC3CCCCC3N2C)C1 (stereo not given),x,x,5%[46.1 µM],x
CCOc1ccc(CN2CCCC(CO)(Cc3ccc(F)cc3)C2)cc1 (stereo not given),-40%[46.1 µM],12,7.9µM*,1%
COCCn1c(C)cc(C(=O)COC(=O)c2ccccc2Br)c1C,x,-82*,x,35µM*
CCOC(=O)c1ccc(NC(=O)Nc2ccc3snnc3c2)cc1,10%[46.1 µM],-106*,16%[46.1 µM],-4%
COc1cc2c(cc1OC)C1CC(=O)C(CC(C)C)CN1CC2 (stereo not given),u,-62*,u,-27%
COc1ccc(NC(=O)N2c3ccc(OC)cc3[C@@H](NCc3ccc(C)o3)[C@H](C)[C@H]2c2ccccc2)cc1,x,6,x,x
CN1CCN(S(=O)(=O)c2ccc(NC(=O)C(C)(C)C)cc2)CC1,12%,-108*,26%,8%
CC1=NN(c2ccc(Cl)cc2)C(=O)/C1=C\c1cccn1-c1ccc(S(N)(=O)=O)cc1,2%,-8,-3%,40µM*
COc1ccc(Br)cc1/C=N/NC(=O)C[n+]1ccccc1,x,3,x,-8%
O=C(O)c1cc(-c2ccc(Cl)s2)nc2ccccc12,u,-2,11µM*,19%
COc1ccc(NC(=S)NNC(=S)Nc2cccc(C(F)(F)F)c2)cc1,u,-76*,u,14%
CCN(CC)S(=O)(=O)c1cccc(-n2c(O)c(C=Nc3ccccc3C(=O)O)c3ccccc3c2=O)c1,x,-79*,x,-11%
SMILES,LASV entry inh,HCMV antiviral,Marburg entry inh,FMDV inh
O=S(=O)(c1ccccc1)N1CCC(n2nnc3cc(F)ccc32)CC1,2%,-26,-19%,x
CCNc1nc(NCC)n2c(SC(C)C(=O)c3ccc(C)cc3)nnc2n1 (stereo not given),-14%,u,12µM*,u
Cc1ccc(NC(=O)Nc2cccc(C)n2)cc1,-1%[46.1 µM],104,x,50%
COc1ccccc1NS(=O)(=O)c1ccc(-c2cnc(C3CC3)o2)cc1,x,-13,x,-24%
Cc1nn(Cc2ccc(F)cc2)c2sc(C(=O)Nc3ccc(N4CCOCC4)cc3N3CCOCC3)cc12,u,-67*,u,0%
CN(C)c1cc[n+](CC(=O)c2ccc(Br)cc2)cc1,u,-74*,-22%[46.1 µM],u
Cn1c(-c2ccccc2)cnc1NCc1ccc(F)cc1,x,141,x,23%
NC(=O)CC(NC(=O)c1ccccc1)c1ccc(N2CCN(c3ccccc3)CC2)c([N+](=O)[O-])c1 (stereo not given),x,-66*,x,u
COc1ccc(CCn2c(=O)c3cccnc3n(CC(=O)Nc3c(C)cccc3C)c2=O)cc1OC,x,42,8%[46.1 µM],-8%
Cc1nn(CCCC(=O)Nc2cc(Oc3ccccc3)cc([N+](=O)[O-])c2)c(C)c1[N+](=O)[O-],4%,3,u,0%
O=C(c1ccc(N2CCCCC2)c([N+](=O)[O-])c1)N1CCN(S(=O)(=O)c2ccccc2)CC1,u,-19,-3%[46.1 µM],-19%
Cc1ccccc1C1(CC(=O)N2CCC[C@H]2C(N)=O)CC(=O)N(C2CCCC2)C1=O (stereo not given in full),x,x,x,16%
COc1ccc(NC(=O)Cn2c(=O)n(CCCC(=O)NCc3ccccc3OC)c(=O)c3ccccc32)cc1Cl,0%[46.1 µM],11,8%[46.1 µM],-22%
